From PubChem BioAssay (NCATS)
Records with an inconclusive call do not appear. Active and inactive are the calls of the source. Calls come from the whole dose curve; as a rule, active = well fitted activation curve with a large enough effect; inconclusive = small, poorly fitted or top-dose-only effect; inactive = no such curve, though single readings can be large or run the other way.

Biological target: Cellular tumor antigen p53 (Homo sapiens) (UniProt P04637)
Assay: Primary qHTS for small molecule compounds that upregulate eGFP-tagged delta133p53alpha (in N-terminal) cells. (AID 2060322);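 note: series mostly up to about 56 µM; 0% = DMSO vehicle and 100% = reference activator; nearly all actives have a fitted effect of over 75% in size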
Settings: NCI-H358 eGFP-delta133p53alpha fluorescence, 24 h; activation: stronger effect = higher value
Summary of the method: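 NCI-H358 cells pre-induced 24 h with 10 ng/ml doxycycline to express N-terminal eGFP-delta133p53alpha, then dosed 24 h at 37C without doxycycline; fixed, Hoechst-stained, GFP intensity by laser scanning cytometry, normalized to DMSO (0%) and 57.5 uM 5-azacytidine (100%).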

Sequence of Cellular tumor antigen p53 (Homo sapiens) (P04637 whole entry, looked up): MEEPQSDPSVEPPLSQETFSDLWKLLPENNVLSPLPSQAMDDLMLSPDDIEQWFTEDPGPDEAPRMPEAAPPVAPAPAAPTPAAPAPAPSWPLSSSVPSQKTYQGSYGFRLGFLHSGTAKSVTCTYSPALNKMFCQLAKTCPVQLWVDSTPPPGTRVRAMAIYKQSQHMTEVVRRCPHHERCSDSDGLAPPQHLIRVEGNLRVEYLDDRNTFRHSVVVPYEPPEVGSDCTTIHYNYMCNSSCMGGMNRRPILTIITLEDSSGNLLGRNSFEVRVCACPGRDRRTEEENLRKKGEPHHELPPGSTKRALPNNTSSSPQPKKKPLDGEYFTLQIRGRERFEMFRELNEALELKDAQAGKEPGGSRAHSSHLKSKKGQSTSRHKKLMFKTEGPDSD

SMILES	activation
CC1(C)CCCC2(C)C1C(=O)C=C(C(=O)O)C2(O)C(=O)O (configuration not stated)	41.2% (inactive)
COC1=CC(=O)O[C@@H](/C=C/c2ccccc2)[C@@H]1O	9.82% (inactive)
CC1=C2C(=O)C=C(CO)[C@@H]2[C@H]2OC(=O)[C@H](C)[C@@H]2[C@@H](O)C1	-3.57% (inactive)
CC1C=CC2CCCCC2C1CCC1CC(O)CC(=O)O1 (configuration not stated)	-0.893% (inactive)
COC(=O)C1=COC(OC2OC(CO)C(O)C(O)C2O)C2C(C)C(OC(C)=O)C(OC(=O)c3ccccc3)C12 (configuration not stated)	-6.87% (inactive)
C[C@]12CCC[C@](C)(C(=O)O)C1[C@@H](O)[C@@H](O)C13CC(CCC12)C(CO)(O[C@@H]1O[C@H](CO)[C@@H](O)[C@H](O)[C@H]1O)C3 (some centres not stated)	-9.16% (inactive)
Cc1[nH]c2ccccc2c1CCNC(=O)c1ccccc1F	-0.477% (inactive)
O=C(Cc1ccc(-c2ccccc2)cc1)NC1CCC1	-1% (inactive)
C[C@]12CC/C(=N\OCC(=O)O)C=C1CC[C@@H]1[C@@H]2[C@@H](O)C[C@@]2(C)[C@H]1CC[C@]2(O)C(=O)CO	5.67% (inactive)
N#Cc1cccc(C(=O)Nc2cc(-c3ccccc3)nn2-c2ccccc2)c1	-0.893% (inactive)
COc1cc(OC)cc(C(=O)Nc2ccc(Cl)c(-c3nc4ccc(N(C)C)cc4[nH]3)c2)c1	-11.5% (inactive)
C[C@@H]1O[C@@H](OC[C@H]2O[C@@H](OCCc3ccccc3)[C@H](O)[C@@H](O)[C@@H]2O)[C@H](O)[C@H](O)[C@H]1O	-8.4% (inactive)
C=C1C(=O)OC2C1C(O)CC1(C)C(O)CCC(C=O)C21 (configuration not stated)	13.4% (inactive)
C[C@@H]1CCC2C(C)(C)[C@H](O)CC[C@]2(C)[C@@]12Cc1c(O)cc3c(c1O2)CNC3=O (some centres not stated)	-20.6% (inactive)
O=C(COc1cccc2c(=O)[nH]ccc12)c1ccccc1	-14.5% (inactive)
CC(CCC1(O)OC2CC3C4CCC5CC(O[C@@H]6O[C@H](CO)[C@@H](O)[C@H](O)[C@H]6O[C@@H]6OC[C@@H](O)[C@H](O)[C@H]6O)C(O)CC5(C)C4CCC3(C)C2C1C)CO[C@@H]1O[C@H](CO)[C@@H](O)[C@H](O)[C@H]1O (some centres not stated)	-5.36% (inactive)
CC1CCC2(NC1)OC1CC3C4CC=C5CC(O[C@@H]6O[C@H](CO)[C@@H](O[C@@H]7O[C@@H](C)[C@H](O)[C@@H](O)[C@H]7O)[C@H](O)[C@H]6O[C@@H]6O[C@@H](C)[C@H](O)[C@@H](O)[C@H]6O)CCC5(C)C4CCC3(C)C1C2C (some centres not stated)	16.8% (inactive)
CC1CCC2C(C)(C)[C@@H](O)CC[C@]2(C)C12Cc1c(O)cc3c(c1O2)CN(C(CCC(=O)O)C(=O)O)C3=O (some centres not stated)	23.2% (inactive)
C/C(=N\O)c1ccc(OCC(=O)N2CCCCC2)cc1	3.35% (inactive)
Cc1noc(-c2ccc(-c3ccc(CC(=O)O)cc3)cc2)c1NC(=O)O[C@H](C)c1ccccc1	-1.79% (inactive)
CC(C)=CCC[C@](C)(O[C@@H]1O[C@H](CO[C@@H]2OC[C@H](O)[C@H](O)[C@H]2O)[C@@H](O)[C@H](O)[C@H]1O)[C@H]1CC[C@]2(C)[C@@H]1[C@H](O)C[C@@H]1[C@@]3(C)CC[C@H](O[C@@H]4O[C@H](CO)[C@@H](O)[C@H](O)[C@H]4O[C@@H]4O[C@H](CO)[C@@H](O)[C@H](O)[C@H]4O)C(C)(C)[C@@H]3CC[C@]12C	9.67% (inactive)
Cc1noc(=O)c2ccc(NC(=O)C(O)(CC(C)(C)c3cccc4c3OCC4)C(F)(F)F)cc12 (configuration not stated)	19.7% (inactive)
C[C@@H]1C/C=C/C=C\C=C\C=C\[C@H](O[C@@H]2O[C@H](C)[C@@H](O)[C@H](N)[C@@H]2O)C[C@@H]2O[C@](O)(C[C@@H](O)C[C@H]3O[C@@H]3/C=C/C(=O)O1)C[C@H](O)[C@H]2C(=O)O	13.7% (inactive)
CC(=O)O[C@@H]1C[C@@]2(C)C(CC[C@]3(C)C2CC=C2C4CC(C)(C)CC[C@]4(C(=O)O)CC[C@]23C)C(C)(C)[C@H]1O (some centres not stated)	13.4% (inactive)
CC(C)(C)Oc1ccc(OCC2Cc3ccccc3CN2C(=O)c2cccc3ccccc23)cc1 (configuration not stated)	-10.5% (inactive)
CC1=C2CC(C)(C)CC2C(O)C2=C(C1)C(=O)OC2O (configuration not stated)	-7.14% (inactive)
COc1cc2occc2c(O[C@@H]2O[C@H](CO)[C@@H](O)[C@H](O)[C@H]2O)c1CCC(=O)O	9.16% (inactive)
